Where “and” joins values, the source holds several entries; their conditions need not be identical. Identical values can stand only once. Inconclusive results are not listed. Calls of active or inactive are those of the source. Unless noted, calls come from the whole dose curve; as a rule, active = well fitted activation curve with a large enough effect; inconclusive = small, poorly fitted or top-dose-only effect; inactive = flat fitted curve, though single readings scatter.
How the values were obtained:
[1] = qHTS assay for small molecule activators of the p53 signaling pathway (AID 651743; active = well fitted activation curve with a large enough effect in the signal ratio, not every such curve was filed as active; the % refers to the signal ratio; note: potency is the fitted concentration of half-maximal effect; for activation: series mostly up to about 92 µM; % of control where 0% means no effect); conditions: HCT-116 p53RE-bla, beta-lactamase FRET ratio, 16 h; activation: stronger effect = higher value
Outline: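 p53RE-bla HCT-116 cells with a stably integrated beta-lactamase reporter under p53 response elements were plated, rested 5 hours at 37 C/5% CO2, then exposed to compounds in DMSO for 16 hours at 37 C. LiveBLAzer B/G FRET substrate was read after 2 hours at room temperature.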

[2] = qHTS assay for small molecule activators of the nuclear factor-kappa B (NF-kB) signaling pathway (AID 651749; active = well fitted activation curve with a large enough effect in the signal ratio; the % refers to the signal ratio; note: series mostly up to about 77 µM; % of control where 0% means no effect); conditions: NF-kB-bla ME-180 cells, beta-lactamase FRET ratio, 16 h; stronger effect = higher value
Outline: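 ME-180 cells stably carrying a beta-lactamase reporter under an NF-kB response element were exposed to compound or DMSO vehicle for 16 hr at 37C, 5% CO2. Pathway activation was read by FRET, since reporter expression disrupts FRET.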

[3] = qHTS assay for environmental chemicals that activate the Aryl hydrocarbon Receptor (AhR) signaling pathway (AID 651777); conditions: 1A2-DRE human hepatoma cells, luciferase, 24 h; stronger effect = higher value; note: % of control where 0% means no effect; nearly all actives have a fitted effect of over 15% in size
Outline: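 Human hepatoma 1A2-DRE cells stably carrying a DRE/CYP1A2 promoter–luciferase reporter, 1,200 cells/well, exposed to compound 24 hr at 37 C. Luciferase read by One-Glo luminescence after 30 min at room temperature; increased signal marks AhR activation.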

[4] = target: Peroxisome proliferator-activated receptor alpha (Homo sapiens) (UniProt Q07869); assay: qHTS assay for small molecule agonists of the peroxisome proliferator-activated receptor alpha (PPARalpha) signaling pathway (AID 651778); conditions: PathHunter PPARalpha complementation, chemiluminescence, 6 h; stronger effect = higher value; note: % of control where 0% means no effect
Peroxisome proliferator-activated receptor alpha (Homo sapiens), sequence (Q07869 whole entry, looked up): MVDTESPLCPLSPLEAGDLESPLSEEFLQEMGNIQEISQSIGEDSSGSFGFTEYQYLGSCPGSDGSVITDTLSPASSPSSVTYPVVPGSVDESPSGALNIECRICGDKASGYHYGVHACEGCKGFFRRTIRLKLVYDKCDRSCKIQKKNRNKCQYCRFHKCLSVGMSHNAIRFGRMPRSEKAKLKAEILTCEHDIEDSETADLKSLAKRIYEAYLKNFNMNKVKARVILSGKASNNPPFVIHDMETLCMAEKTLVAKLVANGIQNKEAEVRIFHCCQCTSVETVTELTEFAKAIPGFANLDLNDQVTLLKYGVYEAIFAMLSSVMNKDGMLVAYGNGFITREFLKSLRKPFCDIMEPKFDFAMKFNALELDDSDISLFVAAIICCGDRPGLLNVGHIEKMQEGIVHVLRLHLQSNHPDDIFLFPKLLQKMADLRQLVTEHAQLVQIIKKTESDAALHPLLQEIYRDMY
Outline: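 Cells plated at 2,000/well and held overnight at 37 C, 5% CO2, then compound added by pin tool for 6 hr; after PathHunter detection reagent and 60 min at room temperature, chemiluminescence from enzyme complementation was read.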

[5] = qHTS assay for small molecule disruptors of the mitochondrial membrane potential - 1 hr assay (AID 651754; calls by dose curve; note: nearly all actives have a fitted effect of over 35% in size; note: potency is the fitted concentration of half-maximal effect)
Outline: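 Steps: seed HepG2 cells and let attach overnight; pin-transfer compound or vehicle; incubate 1 hr at 37C; add Mito-MPS dye for 30 min; read two-channel fluorescence for monomer and aggregate forms.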

[6] = qHTS assay for small molecule disruptors of the mitochondrial membrane potential - 5 hr assay (AID 651755; calls by dose curve; note: nearly all actives have a fitted effect of over 40% in size; note: potency is the fitted concentration of half-maximal effect)
Outline: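 HepG2 cells, attached overnight at 37C, were exposed to compound or DMSO for 5 hr at 37C, 5% CO2. Mito-MPS dye was then added for 30 min, and fluorescence read at 490/535 nm (monomers) and 540/590 nm (aggregates).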

CC(C)NC(C)C
inactive: activation [1] -4.28% | activation [2] -1.54% | activation [3] -1.71% | max response [4] 0.708%

COP(=S)(OC)Oc1cc(Cl)c(Cl)cc1Cl
inactive: activation [1] -3.16% | activation [2] -1.3% | activation [3] 2.9% | max response [4] -0.715%

O=C1c2ccccc2C(=O)C1C(=O)C(c1ccccc1)c1ccccc1
inactive: activation [1] 23.1% | activation [2] -1.82% | activation [3] 5.81% | max response [4] -1.83%

CC(C)(C)c1ccc(O)cc1
inactive: activation [1] -2.47% | activation [3] 0.343%

COc1cc(OC)c(OC)cc1C=O
inactive: activation [1] -3.74% | activation [2] 2% | Potency [5] | Potency [6] | max response [4] 0.405%

O=C(O)CCCc1ccc(N(CCCl)CCCl)cc1
inactive: activation [2] 0.602% and -1.35% | activation [3] -0.459% and 0.835% | max response [4] 0.105% and -1.89%
active: Potency [1] 22.4 µM and 35.5 µM

CN1C[C@H](C(=O)N[C@]2(C)O[C@@]3(O)[C@@H]4CCCN4C(=O)[C@H](Cc4ccccc4)N3C2=O)C=C2c3cccc4[nH]cc(c34)C[C@H]21
active: Potency [5] 11.9 µM | Potency [6] 11.9 µM
inactive: activation [1] -2.39% and -2.48% | activation [3] 6.16% and 6.48% | max response [4] -3.76% and -6.49%

CC(C)c1cccc(C(C)C)c1O
inactive: activation [1] 0.635% | activation [2] 1.44% | Potency [5] | Potency [6] | activation [3] 0.116% | max response [4] -5.67%

From PubChem BioAssay (NCATS)
